Data reported in ChEMBL document CHEMBL4513216, “Probing the Open Global Health Chemical Diversity Library for Multistage-Active Starting Points for Next-Generation Antimalarials” (ACS Infect Dis, 2020).
Screen size: about 69,000 compounds; about 8,600 (12%) showed an effect of 50% or more. Shown is part of a subset that was picked to be rich in strong results.

Test system: Plasmodium berghei
Test: Screen against P. berghei liver stage (PbLuc), transformed with Luciferase, at 10uM
Format: functional, HepG2
Settings: tested at 10 uM

SMILES	INHIBITION [%]
COCCNC(=O)[C@@H]1CN(Cc2sccc2C)C[C@H]2OCC[C@H]21	16.8
CCCS(=O)(=O)CCN1CCN(c2cc(F)ccc2F)CC1	25.2
CC(C)C(C)NC(=O)Nc1cccc(OCC#N)c1 (centres undefined)	-16
NC(=O)C1CCN(C(=O)NC2CCc3cc(Cl)ccc32)CC1 (centres undefined)	18.4
COCCNC(=O)[C@@H]1C[C@H]2[C@H](CCN2c2cc(OC)ncn2)O1	7.53
CCCSc1nn(CCCN(C)C)c2nc3sc(C)c(CC)c3c(=O)n12	11.6
COCCN1CCC2(CC1)CC(NCc1cncn1C)c1ccccc12 (centres undefined)	54.1
CN(Cc1cccc2ncccc12)C(=O)CCn1ccc(=O)[nH]c1=O	30.9
COCCN1CCC2(COCCN(Cc3ccc4c(c3)OCO4)C2)C1 (centres undefined)	46.7
Cc1ccc(C(=O)N2C[C@@H]3CN(c4ncccn4)C[C@@H]3C2)cn1	76.4
O=C(NS(=O)(=O)c1cc(Cl)ccc1Cl)c1cccc2c1OCCO2	-31.3
CCCC(=O)N1CCCCC1c1nccc(C)n1 (centres undefined)	20.8
O=C(NCCC1CC1)NCc1cccc(-n2ccnc2)c1	21.6
CCC(NC(=O)c1cc(OC)c2c(c1)OCCO2)c1cccs1 (centres undefined)	24.3
CC(=O)N1CCO[C@@H]2CN(C(=O)NCc3cccnc3)CC[C@@H]2C1	12.1
CC(C)N1CCC(c2ccnc3c(C(=O)N4CCCC4)ncn23)CC1	60
COCC1COCCC12CCN(Cc1cccs1)CC2 (centres undefined)	23.6
CCc1nc2n(n1)CCCC2NC(=O)Nc1cc(OC)ccc1C (centres undefined)	13.5
CN1CCN(C(=O)c2cc3sccc3n2Cc2ccc(Cl)cc2)CC1	13.9
CCc1cc(NCCc2cccnc2)n2nc(C)c(C)c2n1	-1.6
NC1CC(C(F)(F)F)=NC=C1c1ccccc1 (centres undefined)	4.08
Cc1nn(CC(C)C)c(N(C)C)c1CNCc1cccnc1N(C)C	43.7
Cc1ccc(CN2CC(O)CN(C(=O)C3CC3)CC2=O)cc1 (centres undefined)	7.85
COc1ccc(N2CCN(C(=O)[C@@H]3C[C@@H](O)CN3)CC2(C)C)cc1	35.3
CCc1ccc(CN(CCN(C)C)Cc2ccc(C)s2)nc1	22

SMILES	INHIBITION [%]
CC(C)Nc1nc2c(cc1C(=O)N(C)C)CCNCC2	-3.83
CC(CC(=O)c1ccccc1)NC(=O)c1ccon1 (centres undefined)	28.2
CN(C)C(=O)CC1CC2(CCN(c3ncccn3)CC2)c2ccccc21 (centres undefined)	38.5
C1CCC(CNC2CCSCC2)(N2CCOCC2)CC1	51.1
COCCNc1cc(C2CCCNC2)ccn1 (centres undefined)	-14.775
COC[C@H]1CC[C@H]2[C@H](CCN2C(=O)c2ccncc2F)O1	8.52
O=C1NC(c2cccnc2)=NC12CCN(CCCc1ccccc1)CC2	58.7
Cc1nccn1CC1CCCN(S(=O)(=O)c2cnn(C)c2)C1 (centres undefined)	42.5
CC(C)NC(=O)C[C@@H]1CCNC[C@@H]1Cc1cc(-c2ccccn2)on1	-14.2
Cc1cc(NCCO)nc(-c2ccccc2O)n1	-16
COc1cccc(C(=O)N2CCc3ncnc(C)c3CC2)c1	-34.9
COCCOC1CCN(C(C(=O)O)c2ccc3c(c2)OCO3)CC1 (centres undefined)	14.9
Cc1cn2c(n1)CCC(NS(=O)(=O)c1ccc(C)s1)C2 (centres undefined)	34.4
CCN(Cc1ccncc1)C1CCCN(Cc2ccc(F)cc2Cl)C1 (centres undefined)	62.4
CNc1ncc(CN(C)c2ncnc3onc(C)c23)cn1	62.9
COCCNC(=O)[C@H]1CN(c2ncccn2)C[C@H]2OCC[C@@H]12	55.5
Cc1ccc(CN2CC[C@H]3C(=O)N(Cc4cccnc4)CCO[C@H]3C2)o1	33.4
c1cc(CNCc2ccc(-n3cncn3)nc2)cc(OC2CCCC2)c1	75.4
O=C(O)c1ccc(-c2cscn2)cc1	-36.1
COCCN1CC(O)CN(C(=O)c2cccc(C(F)(F)F)c2)CC1=O (centres undefined)	13.1
Cc1cnn(CC(=O)N2CCC3(CCC(=O)N(C4CCCC4)C3)CC2)c1	39.1
CC(C)N(Cc1ccc(C#N)cc1)C(=O)Nc1ccncc1	44
c1ncn(CC2CCCCN2Cc2cn3ccsc3n2)n1 (centres undefined)	25.45
O=C(c1ccc(S(=O)(=O)N2CCNCC2)cc1)N1CCCC(O)C1 (centres undefined)	13.3
CC(C)(N)C(=O)N1CCC(c2nccnc2Oc2ccccc2F)CC1	63.4

SMILES	INHIBITION [%]
CC(=O)Nc1nc(CN2CCCC2c2cnn(C)c2)cs1 (centres undefined)	34.9
CN(C)C(=O)NCc1cc2n(n1)CCCN(CC1[C@H]3CNC[C@@H]13)C2 (some centres undefined)	-14.6
Cc1cc(C)n(CCC(=O)N2CCCCC2c2nccs2)n1 (centres undefined)	36.3
CCn1c(C2CCCN2Cc2noc(C(C)(C)C)n2)nc2ccccc21 (centres undefined)	-12.1
Cn1cc(CN2CCC3(C2)CN(Cc2ccsc2)C3)cn1	-3.19
CCC(C)N(CCOC)Cc1nc2c(cnn2C)c(=O)[nH]1 (centres undefined)	14.22
CN(C)CC(=O)N1CCC2(CC1)Cc1ccccc1CN(C)C2=O	18.6
Cc1cc(CN(C)Cc2csc(-c3cccs3)n2)n[nH]1	57
Clc1ccccc1-c1cc(CNc2ncnc3c2CCNCC3)no1	88.2
Cn1ccc(C(=O)N2CCN(c3cc(C#N)ccn3)CC2)cc1=O	59.4
CC(C)NC(=O)N1CCn2c(nnc2C2CCCN2)C1 (centres undefined)	23.4
O=C(NCCc1cccs1)[C@]12COC[C@H]1CN(c1ncccn1)C2	52.1
CCn1cnnc1CNC(=O)NC(C)c1ccccn1 (centres undefined)	57.8
CS(=O)(=O)N1C[C@@H]2COC[C@]2(COCC(=O)N2CCCC2)C1	28.5
Cc1nc(C(=O)N2CCCC2c2c(C)nn(C)c2Cl)ccc1C#N (centres undefined)	0.914
CC(C)N(Cc1cccnc1)C(=O)CNc1ccc(C#N)cc1	-21
Fc1ccc(OCC2CCCO2)c(NCc2cn3cccnc3n2)c1 (centres undefined)	59.3
O=S(=O)(Nc1cnc(N2CCCC2)nc1)c1ccc(C(F)(F)F)cc1	37.3
Cc1nn(C)c(C)c1C1CCCN1CC(=O)N(C)c1nccs1 (centres undefined)	5.91
CC(C)c1noc(-c2ccc(NC(=O)NCC(O)C(C)C)cc2)n1 (centres undefined)	-132
Cc1ncsc1C(=O)NC1CCN(CCC#N)CC1	14.4
CS(=O)(=O)N1CCC2(CCCN(Cc3ccccn3)C2)C1 (centres undefined)	-11.6
CCOc1ccc(NC(=O)Nc2cnc(N3CCOCC3)nc2)cc1	-8.66
Cc1cc(SC(C)(C)C)ccc1NC(=O)CNC(N)=O	22.2
Cc1ccc(C)c(Oc2cc(-n3nc(C)c(C#N)c3N)nc(C)n2)c1	55.6

SMILES	INHIBITION [%]
CCC(=O)N1CCCCC1c1nc(O)c2c(n1)CN(C(=O)C1CC1)CC2 (centres undefined)	34.65
COC(=O)c1cc(C(=O)N2CCN(C)CC2)n(-c2ccccc2)n1	30.2
O=C(c1cc2c(s1)CCC2)N1CCCC(c2cnccn2)C1 (centres undefined)	-94
CN(CC(C)(CO)CO)C(=O)Nc1cc(Cl)cc(Cl)c1	26.515
Cc1nnc(N2CCOC(C)C2)c(C#N)c1C (centres undefined)	7.4
Cc1cccc(C(=O)Nc2ccc(OC3CCN(C)CC3)cc2)c1	63.5
CSCCC(=O)N1CCCC1c1nnc2n1CCCCC2 (centres undefined)	54.3
Cc1nnsc1-c1nnc2sc(C3CCC3)nn12	-13.1
CC(C)C(O)CNC(=O)Nc1cnn(C(C)C)c1 (centres undefined)	-4.73
COc1ncccc1-c1cc(C(=O)NC2CC2)ccn1	-68.7
CN(C)C(=O)C1CN(Cc2cscn2)CCN(S(C)(=O)=O)C1 (centres undefined)	37
CN(C)C(=O)COCc1cncc2c1CCN(Cc1cnn(C)c1)C2	23.5
Cc1ccc(C(N)c2cccs2)cc1 (centres undefined)	61.5
CCNC(=O)c1ccnc(N2CCCC(COc3ccccc3C)C2)c1 (centres undefined)	30.9
O=C(NCc1cccs1)[C@@H]1CC[C@@H]2[C@@H](CCN2CC2CCC2)O1	30.3
O=C1NCCN1C1CCN(c2ccnc(-c3ccccc3)n2)CC1	73.1
O=C(C1CCC1)N1CCN(C(=O)c2cnccn2)[C@H]2CS(=O)(=O)C[C@H]21	23.5
O=C(O)C1(n2ccc(-c3ccco3)n2)CCN(Cc2ccsc2)CC1	-14.3
CC(NCc1cccc(COC2CCCC2)c1)c1cnn(C)c1 (centres undefined)	-0.448
N#Cc1cccc(CN2CC[C@@H]3CN(c4ncccn4)CCO[C@@H]3C2)c1	56.4
CN(Cc1ccco1)C[C@H]1OC[C@@H]2CCN(Cc3cccs3)C[C@@H]21	25.4
CC(=O)N1CCCC(c2ccnc(Nc3cnccn3)n2)C1 (centres undefined)	42.6
Cc1cc(NCCSc2nccn2C)n2nc(C)c(C)c2n1	24.7
CC(C)c1nccn1CCC(=O)NCC(C)(O)c1ccco1 (centres undefined)	-33.4
